± gives the standard deviation.
Test system: Streptococcus suis HE06
Test: percent growth relative to DMSO control; higher = less growth inhibition
Conditions: 10 µM; incubation time 18 h
Description: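 CLSI broth microdilution: 5x10^4 CFU of Streptococcus suis (strain P1/7 or HE06) incubated with 10 µM Pathogen Box compound in cation-adjusted Mueller Hinton broth, 37 °C, 5% CO2, 18 h. Growth read as OD600 and expressed as percent of the DMSO-treated control (100%); mean ± SD of three independent experiments.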

SMILES | percent growth [%]
COc1ccc2nc(C)cc(OCC(=O)Nc3ccccc3OC)c2c1 | 89.9 ± 9.3
COc1ccc(C2=NN(C3CCCCCC3)C(=O)C2(C)C)cc1OCCCCOc1ccc(-c2nn[nH]n2)cc1 | 2.58 ± 3.1
COc1ccc(-c2cc(NC(=O)c3ccc(F)cc3Cl)ccc2OC)cc1 | 89.4 ± 3.4
c1ccc(Oc2ccc(-c3cc(C4CCOCC4)[nH]n3)cc2)cc1 | 59.7 ± 17
CC(C)C(Oc1cccc2ccccc12)C(=O)O (stereo not drawn) | 87 ± 4.3
COc1ccc(-c2cnc3ccc(N4CCCC4)nn23)cc1OC | 48.8 ± 40
COc1cc(OC)cc(C(=O)NCC2Cc3cc(Cl)cc(-c4ccncc4)c3O2)c1 (stereo not drawn) | 90 ± 28
CNC(=O)C1Cc2ccccc2N1C(=O)Cc1ccc(F)cc1 (stereo not drawn) | 96.6 ± 1.8
NCC(c1cccs1)S(=O)(=O)c1ccccc1 (stereo not drawn) | 111 ± 30
COc1ccc(CCN2CCC(NCc3cccc(N(C)C)c3)CC2)cc1 | 98.6 ± 35
Cc1cccc(NC(=O)c2cc(S(=O)(=O)N(C)c3ccc(F)cc3)ccc2Cl)n1 | 111 ± 31
O=C(NCCN1CCCC1)c1cc(NCCCCN2CCC(F)(F)CC2)nc2ccc(Cl)cc12 | 93 ± 6.6
CC(C)N=c1cc2n(-c3ccc(Cl)cc3)c3ccccc3nc-2cc1Nc1ccc(Cl)cc1 | 29.6 ± 51
Nc1ncc(-c2cn[nH]c2)cc1-c1nc2cc(Cl)cnc2[nH]1 | 90.8 ± 5.4
O[C@@H](c1cc(C(F)(F)F)nc2c(C(F)(F)F)cccc12)[C@H]1CCCCN1 | 94 ± 6.1
Cc1cc(OCC(=O)Nc2ccc(C(C)C)cc2)n(C)c(=O)c1C#N | 99.6 ± 7.3
Clc1ccc(CN2CCN(C3=NCCN3)CC2)cc1Cl | 89 ± 2.1
FC(F)(F)c1cnc(Sc2nnc(-c3ccncc3)o2)c(Cl)c1 | 94.8 ± 27
COC(=O)C1=C(C)NC(C)=C(C(=O)OC(C)C)C1c1cccc2nonc12 (stereo not drawn) | 73.1 ± 15

SMILES | percent growth [%]
CCOc1ccc2cc(-c3nn(CC4CCN(C)CC4)c4ncnc(N)c34)ccc2c1 | 97 ± 13
CC1CCCN(C(=O)C(C)Nc2cc(Cl)ccc2N2CCOCC2)C1 (stereo not drawn) | 92 ± 11
O=C(NCc1nnc2n1CCCCC2)c1ccc(-c2ccc(F)cc2)o1 | 82.7 ± 15
CC(=O)N1CCN(c2ccc(Oc3ccc(Cl)cc3O)cc2)CC1 | 142 ± 58
Cc1cc(C)n2nc(C(=O)Nc3cc(C(F)(F)F)ccc3N3CCOCC3)nc2n1 | 240 ± 280
CC(C)C(NC(=O)Cc1cccc2ccccc12)C(=O)Nc1cccc(C#N)c1 (stereo not drawn) | 84.6 ± 21
Cc1cc(C)nc(-n2nc(C)cc2Nc2ccccc2)n1 | 0.964 ± 1.7
CCOC(=O)c1noc(N)c1-c1ccccc1 | 107 ± 2.4
O=C(NC1CC1)c1ccc(N2CCOc3ccc(Cl)cc32)s1 | 73.8 ± 20
CC(C)(C)c1cc(C(=O)Nc2cccnc2)cc(C(=O)Nc2cccnc2)c1 | 80.6 ± 4.4
CC(=O)Nc1ccc(NC(=O)c2cc(-c3cc(Cl)ccc3O)[nH]n2)cc1 | 96.5 ± 11
O=C(Nc1cnc2ccccc2c1)c1cccc(-n2cnnn2)c1 | 110 ± 2.4
CC(=O)NC[C@H]1CN(c2ccc(N3CCSCC3)c(F)c2)C(=O)O1 | 3.44 ± 3.9
Brc1cncc(-c2cc(NCCCn3ccnc3)nc(-c3ccccc3)n2)c1 | 46.7 ± 37
CN1CCN(c2nccc3nc(-c4ccc(F)c(F)c4)[nH]c23)CC1 | 82.2 ± 21
CC(Oc1ccccc1)C(=O)Nc1nc(-c2ccccn2)cs1 (stereo not drawn) | 2.67 ± 2.8
CCCn1c(NC(=O)c2ccc3ccccc3n2)nc2ccccc21 | 0
CCNC(=O)C(C)Nc1nc(-c2cccnc2)nc2sc(C)c(C)c12 (stereo not drawn) | 101 ± 8.4
CC1CS(=O)(=O)CCN1/N=C/c1ccc([N+](=O)[O-])o1 (stereo not drawn) | 85.9 ± 6.6
